Source: the supplement of paper PMC4466140

Molecular target: AgAbp1
Experiment: SPOT peptide array binding signal intensity (averaged, normalized) (arbitrary units (background-subtracted, floor 0; scale differs between SH3 domains)); higher = stronger binding of the SH3 domain to the peptide
How it was run: (§1)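 Four yeast species supplied the SH3 domains, which were expressed as GST fusions in E. coli BL21(DE3) and purified on glutathione Sepharose. Incubation with cellulose membranes carrying synthetic 15-mer peptides, cysteines exchanged for serines, ran overnight at 4°C at 10 μg/ml in TBS-based blocking buffer. Binding signal is reported as normalized, background-subtracted spot intensity averaged over replicates, in arbitrary units not shared between domains.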

Binder	SPOT peptide array binding signal intensity
FYNRTAFQLPGDARV	1.5

Molecular target: AgBbc1
Experiment: as above
How it was run: as §1

Binder	SPOT peptide array binding signal intensity
FYNRTAFQLPGDARV	0.5

Molecular target: AgBem1-D1
Experiment: as above
How it was run: as §1

Binder	SPOT peptide array binding signal intensity
FYNRTAFQLPGDARV	≤ 0

Molecular target: AgBzz1-D1
Experiment: as above
How it was run: as §1

Binder	SPOT peptide array binding signal intensity
FYNRTAFQLPGDARV	39.5

Molecular target: AgBzz1-D2
Experiment: as above
How it was run: as §1

Binder	SPOT peptide array binding signal intensity
FYNRTAFQLPGDARV	39

Molecular target: AgCyk3
Experiment: as above
How it was run: as §1

Binder	SPOT peptide array binding signal intensity
FYNRTAFQLPGDARV	2

Molecular target: AgFus1
Experiment: as above
How it was run: as §1

Binder	SPOT peptide array binding signal intensity
FYNRTAFQLPGDARV	12

Molecular target: AgHof1
Experiment: as above
How it was run: as §1

Binder	SPOT peptide array binding signal intensity
FYNRTAFQLPGDARV	12.2

Molecular target: AgHse1
Experiment: as above
How it was run: as §1

Binder	SPOT peptide array binding signal intensity
FYNRTAFQLPGDARV	18

Molecular target: AgLsb1
Experiment: as above
How it was run: as §1

Binder	SPOT peptide array binding signal intensity
FYNRTAFQLPGDARV	1140

Molecular target: AgLsb4
Experiment: as above
How it was run: as §1

Binder	SPOT peptide array binding signal intensity
FYNRTAFQLPGDARV	≤ 0

Molecular target: AgMyo5
Experiment: as above
How it was run: as §1

Binder	SPOT peptide array binding signal intensity
FYNRTAFQLPGDARV	9.5

Molecular target: AgNbp2
Experiment: as above
How it was run: as §1

Binder	SPOT peptide array binding signal intensity
FYNRTAFQLPGDARV	≤ 0

Molecular target: AgRvs167
Experiment: as above
How it was run: as §1

Binder	SPOT peptide array binding signal intensity
FYNRTAFQLPGDARV	1.83

Molecular target: AgSho1
Experiment: as above
How it was run: as §1

Binder	SPOT peptide array binding signal intensity
FYNRTAFQLPGDARV	≤ 0

Molecular target: AgSla1-D1-D2
Experiment: as above
How it was run: as §1

Binder	SPOT peptide array binding signal intensity
FYNRTAFQLPGDARV	1

Molecular target: AgSla1-D3
Experiment: as above
How it was run: as §1

Binder	SPOT peptide array binding signal intensity
FYNRTAFQLPGDARV	1

Molecular target: CaAbp1-D1
Experiment: as above
How it was run: as §1

Binder	SPOT peptide array binding signal intensity
FYNRTAFQLPGDARV	7

Molecular target: CaAbp1-D2
Experiment: as above
How it was run: as §1

Binder	SPOT peptide array binding signal intensity
FYNRTAFQLPGDARV	≤ 0

Molecular target: CaBbc1
Experiment: as above
How it was run: as §1

Binder	SPOT peptide array binding signal intensity
FYNRTAFQLPGDARV	3

Molecular target: CaBem1-D1
Experiment: as above
How it was run: as §1

Binder	SPOT peptide array binding signal intensity
FYNRTAFQLPGDARV	16

Molecular target: CaBzz1-D1
Experiment: as above
How it was run: as §1

Binder	SPOT peptide array binding signal intensity
FYNRTAFQLPGDARV	37.5

Molecular target: CaBzz1-D2
Experiment: as above
How it was run: as §1

Binder	SPOT peptide array binding signal intensity
FYNRTAFQLPGDARV	30.5

Molecular target: CaCyk3
Experiment: as above
How it was run: as §1

Binder	SPOT peptide array binding signal intensity
FYNRTAFQLPGDARV	5

Molecular target: CaFus1
Experiment: as above
How it was run: as §1

Binder	SPOT peptide array binding signal intensity
FYNRTAFQLPGDARV	21.5

Molecular target: CaHof1
Experiment: as above
How it was run: as §1

Binder	SPOT peptide array binding signal intensity
FYNRTAFQLPGDARV	0.5

Molecular target: CaHse1
Experiment: as above
How it was run: as §1

Binder	SPOT peptide array binding signal intensity
FYNRTAFQLPGDARV	2

Molecular target: CaLsb1
Experiment: as above
How it was run: as §1

Binder	SPOT peptide array binding signal intensity
FYNRTAFQLPGDARV	410

Molecular target: CaLsb4
Experiment: as above
How it was run: as §1

Binder	SPOT peptide array binding signal intensity
FYNRTAFQLPGDARV	≤ 0

Molecular target: CaMyo5
Experiment: as above
How it was run: as §1

Binder	SPOT peptide array binding signal intensity
FYNRTAFQLPGDARV	13.5

Molecular target: CaNbp2
Experiment: as above
How it was run: as §1

Binder	SPOT peptide array binding signal intensity
FYNRTAFQLPGDARV	22

Molecular target: CaRvs167
Experiment: as above
How it was run: as §1

Binder	SPOT peptide array binding signal intensity
FYNRTAFQLPGDARV	≤ 0

Molecular target: CaRvs167-3
Experiment: as above
How it was run: as §1

Binder	SPOT peptide array binding signal intensity
FYNRTAFQLPGDARV	3.5

Molecular target: CaSho1
Experiment: as above
How it was run: as §1

Binder	SPOT peptide array binding signal intensity
FYNRTAFQLPGDARV	11.5

Molecular target: CaSla1-D1-D2
Experiment: as above
How it was run: as §1

Binder	SPOT peptide array binding signal intensity
FYNRTAFQLPGDARV	≤ 0

Molecular target: CaSla1-D3
Experiment: as above
How it was run: as §1

Binder	SPOT peptide array binding signal intensity
FYNRTAFQLPGDARV	≤ 0

Molecular target: ScAbp1
Experiment: as above
How it was run: as §1

Binder	SPOT peptide array binding signal intensity
FYNRTAFQLPGDARV	2.5

Molecular target: ScBbc1
Experiment: as above
How it was run: as §1

Binder	SPOT peptide array binding signal intensity
FYNRTAFQLPGDARV	3.5

Molecular target: ScBem1-D1
Experiment: as above
How it was run: as §1

Binder	SPOT peptide array binding signal intensity
FYNRTAFQLPGDARV	0.5

Molecular target: ScBzz1-D1
Experiment: as above
How it was run: as §1

Binder	SPOT peptide array binding signal intensity
FYNRTAFQLPGDARV	22

Molecular target: ScBzz1-D2
Experiment: as above
How it was run: as §1

Binder	SPOT peptide array binding signal intensity
FYNRTAFQLPGDARV	36

Molecular target: ScCyk3
Experiment: as above
How it was run: as §1

Binder	SPOT peptide array binding signal intensity
FYNRTAFQLPGDARV	20

Molecular target: ScFus1
Experiment: as above
How it was run: as §1

Binder	SPOT peptide array binding signal intensity
FYNRTAFQLPGDARV	≤ 0

Molecular target: ScHof1
Experiment: as above
How it was run: as §1

Binder	SPOT peptide array binding signal intensity
FYNRTAFQLPGDARV	≤ 0

Molecular target: ScHse1
Experiment: as above
How it was run: as §1

Binder	SPOT peptide array binding signal intensity
FYNRTAFQLPGDARV	61.5

Molecular target: ScLsb1
Experiment: as above
How it was run: as §1

Binder	SPOT peptide array binding signal intensity
FYNRTAFQLPGDARV	554

Molecular target: ScLsb2
Experiment: as above
How it was run: as §1

Binder	SPOT peptide array binding signal intensity
FYNRTAFQLPGDARV	843

Molecular target: ScLsb3
Experiment: as above
How it was run: as §1

Binder	SPOT peptide array binding signal intensity
FYNRTAFQLPGDARV	≤ 0

Molecular target: ScLsb4
Experiment: as above
How it was run: as §1

Binder	SPOT peptide array binding signal intensity
FYNRTAFQLPGDARV	≤ 0

Molecular target: ScMyo3
Experiment: as above
How it was run: as §1

Binder	SPOT peptide array binding signal intensity
FYNRTAFQLPGDARV	40

Molecular target: ScMyo5
Experiment: as above
How it was run: as §1

Binder	SPOT peptide array binding signal intensity
FYNRTAFQLPGDARV	12.5

Molecular target: ScNbp2
Experiment: as above
How it was run: as §1

Binder	SPOT peptide array binding signal intensity
FYNRTAFQLPGDARV	≤ 0

Molecular target: ScPex13
Experiment: as above
How it was run: as §1

Binder	SPOT peptide array binding signal intensity
FYNRTAFQLPGDARV	≤ 0

Molecular target: ScRvs167
Experiment: as above
How it was run: as §1

Binder	SPOT peptide array binding signal intensity
FYNRTAFQLPGDARV	≤ 0

Molecular target: ScSho1
Experiment: as above
How it was run: as §1

Binder	SPOT peptide array binding signal intensity
FYNRTAFQLPGDARV	1

Molecular target: ScSla1-D1-D2
Experiment: as above
How it was run: as §1

Binder	SPOT peptide array binding signal intensity
FYNRTAFQLPGDARV	≤ 0

Molecular target: ScSla1-D3
Experiment: as above
How it was run: as §1

Binder	SPOT peptide array binding signal intensity
FYNRTAFQLPGDARV	1

Molecular target: SpAbp1-D1
Experiment: as above
How it was run: as §1

Binder	SPOT peptide array binding signal intensity
FYNRTAFQLPGDARV	≤ 0

Molecular target: SpBbc1
Experiment: as above
How it was run: as §1

Binder	SPOT peptide array binding signal intensity
FYNRTAFQLPGDARV	0.5

Molecular target: SpBzz1-D1
Experiment: as above
How it was run: as §1

Binder	SPOT peptide array binding signal intensity
FYNRTAFQLPGDARV	86

Molecular target: SpBzz1-D2
Experiment: as above
How it was run: as §1

Binder	SPOT peptide array binding signal intensity
FYNRTAFQLPGDARV	≤ 0

Molecular target: SpCyk3
Experiment: as above
How it was run: as §1

Binder	SPOT peptide array binding signal intensity
FYNRTAFQLPGDARV	2

Molecular target: SpHof1
Experiment: as above
How it was run: as §1

Binder	SPOT peptide array binding signal intensity
FYNRTAFQLPGDARV	4

Molecular target: SpHof1-2
Experiment: as above
How it was run: as §1

Binder	SPOT peptide array binding signal intensity
FYNRTAFQLPGDARV	1.5

Molecular target: SpHof1-3
Experiment: as above
How it was run: as §1

Binder	SPOT peptide array binding signal intensity
FYNRTAFQLPGDARV	22.5

Molecular target: SpHse1
Experiment: as above
How it was run: as §1

Binder	SPOT peptide array binding signal intensity
FYNRTAFQLPGDARV	21.5

Molecular target: SpLsb1
Experiment: as above
How it was run: as §1

Binder	SPOT peptide array binding signal intensity
FYNRTAFQLPGDARV	216

Molecular target: SpLsb4
Experiment: as above
How it was run: as §1

Binder	SPOT peptide array binding signal intensity
FYNRTAFQLPGDARV	≤ 0

Molecular target: SpMyo1
Experiment: as above
How it was run: as §1

Binder	SPOT peptide array binding signal intensity
FYNRTAFQLPGDARV	17.5

Molecular target: SpNbp2
Experiment: as above
How it was run: as §1

Binder	SPOT peptide array binding signal intensity
FYNRTAFQLPGDARV	2.5

Molecular target: SpPex13
Experiment: as above
How it was run: as §1

Binder	SPOT peptide array binding signal intensity
FYNRTAFQLPGDARV	2

Molecular target: SpRvs167
Experiment: as above
How it was run: as §1

Binder	SPOT peptide array binding signal intensity
FYNRTAFQLPGDARV	≤ 0

Molecular target: SpSla1-D1-D2
Experiment: as above
How it was run: as §1

Binder	SPOT peptide array binding signal intensity
FYNRTAFQLPGDARV	≤ 0

Molecular target: SpSla1-D3
Experiment: as above
How it was run: as §1

Binder	SPOT peptide array binding signal intensity
FYNRTAFQLPGDARV	0.5
